Compounds with a hit are over-represented: about 3.1% of the library has one in this group of screens.
SKOV3 invasion: Primary qHTS assay for Inhibitors of ovarian cancer metastasis using an organotypic tumor microenvironment (TME) model; SKOV3ip1-GFP adhesion/invasion on 3D omental model, fluorescence; Potency, µM (series often up to 45.8 µM), actives largely listed as inhibitors; actives 0.1% (n = 46,000); AID 1963576, 2024; further: nearly all actives have a fitted effect of over 65% in size
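Primary human omental fibroblast/mesothelial 3D culture pre-formed 48 h. SKOV3ip1-GFP cells added with compounds (0.36-46 umol/L), incubated 2 h RT/16 h 37 C, fixed; GFP cells quantified at 488/509 nm.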
p53null 39C tox: qHTS Screen for Compounds that Selectively Target Cancer Cells with p53 Mutations: Cytotoxicity of p53 Null Cells at the Nonpermissive Temperature; H1299 p53-null (neo) cells, 39C, ATPlite viability, 24 h; Potency, µM (series often up to 46.1 µM), most hits filed as cytotoxic; actives 0.97% (n = 55,000); AID 904, 2007; further: nearly all actives have a fitted effect of over 50% in size
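ATP-luminescence viability readout (ATPlite, 20 min RT) after 24 hr compound treatment at 39C of H1299-neo or H1299-p53A138V cells; titration up to 46 uM; normalized to DMSO and 100 uM tamoxifen; Hill-fit AC50.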
PMP22 txn prim: Cell-based coincidence reporter assay to measure PMP22 gene transcription in S16 Pmp22-F2sN cells - Primary screen; actives 2% (n = 43,000); S16 Pmp22-F2sN Schwann cells, FLuc/NLuc coincidence luminescence, 24 h; Potency, µM (series often up to 57.5 µM), hits mostly inhibitors; AID 1508649, 2021; active means clear falling dose curves in both reporters; inconclusive means both reporters move, but less clearly or upward; inactive means either reporter flat; the % is the NLuc reporter signal
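Rat S16 Pmp22-F2sN cells, 500-1,000/well in phenol red-free DMEM + 10% FBS, compound-treated 24 h (37C, 5% CO2). Luminescence: FLuc read, Stop&Glo added, NLuc read.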
p53null 32C tox: qHTS Screen for Compounds that Selectively Target Cancer Cells with p53 Mutations: Cytotoxicity of p53 Null Cells at the Permissive Temperature; actives 0.62% (n = 55,000); H1299-neo p53 null cells, ATP luminescence, 24 h, 32C; Potency, µM (titrated, usually from 46.1 µM), most hits filed as cytotoxic; further: nearly all actives have a fitted effect of over 55% in size
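Luminescent ATP readout gave cell viability of p53-null H1299-neo cells after a 24 h compound exposure at the permissive 32C. Titrations ran up to 46 uM, and AC50s were fitted with the standard Hill equation.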
pS6 MEF inh: Acumen qHTS Assay for Inhibitors of the mTORC1 Signaling Pathway in MEF (Tsc2-/-, p53-/-) Cells: Sytravon | Tsc2-/- p53-/- MEF, phospho-rpS6 immunofluorescence/PI, 24 h | Potency, µM (highest dose often 38.3 µM), most hits filed as inhibitors | actives 0.78% (n = 44,000) | AID 493208, 2011; further: nearly all actives have a fitted effect of over 50% in size
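Cell-based qHTS: Tsc2-/- p53-/- MEF, 24 h cpd, 37 °C; fix/perm, anti-phospho-S6 Alexa-488 + PI; Acumen 488 nm scan; pS6/PI ratio, % positive cells; rapamycin 7.5 nM = inhibition ref; PI count = viability.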
S16 F2sN tox: Cell viability qHTS assay in S16 Pmp22-F2sN cells; S16 Pmp22-F2sN Schwann cells (luciferase reporters placed in the Pmp22 gene) viability, CellTiter-Glo, 24 h; AID 1508642, 2021; actives 0.48% (n = 43,000); Potency, µM (highest dose often 57.5 µM), most hits filed as cytotoxic; further: nearly all actives have a fitted effect of over 65% in size
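Luminescence from CellTiter-Glo, read by CCD camera after a 15 min room-temperature incubation, served as the viability signal. Reporter Schwann cells (S16 Pmp22-F2sN) had been treated with pin-transferred compounds for 24 h at 37C.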
NLuc sat counter: Biochemical NLuc saturation counterscreen for small molecule modulators of PMP22 gene expression - Nano-Glo assay; Secreted NLuc enzyme (filtered S16 cell medium), Nano-Glo luminescence; AID 1508638, 2021; actives 4% (n = 690); shares compounds with PMP22 txn prim; Potency, µM (doses to about 57.5 µM), actives largely listed as inhibitors
NLuc Km ctr: Biochemical coelenterazine-based NLuc counterscreen for small molecule modulators of PMP22 gene expression - Km assay | shares compounds with PMP22 txn prim | secreted NLuc enzyme, coelenterazine luminescence, Km conditions | Potency, µM (titrated, usually from 57.5 µM), most hits filed as inhibitors | actives 5% (n = 690)
FLuc ctr PMP22: Biochemical FLuc counterscreen for small molecule modulators of PMP22 gene expression; shares compounds with PMP22 txn prim; purified P. pyralis FLuc, luminescence, 10 min; Potency, µM (doses to about 57.5 µM), actives largely listed as inhibitors; 690 tested, under 10 active; AID 1508640, 2021
Target sequence (P08659 whole entry, looked up): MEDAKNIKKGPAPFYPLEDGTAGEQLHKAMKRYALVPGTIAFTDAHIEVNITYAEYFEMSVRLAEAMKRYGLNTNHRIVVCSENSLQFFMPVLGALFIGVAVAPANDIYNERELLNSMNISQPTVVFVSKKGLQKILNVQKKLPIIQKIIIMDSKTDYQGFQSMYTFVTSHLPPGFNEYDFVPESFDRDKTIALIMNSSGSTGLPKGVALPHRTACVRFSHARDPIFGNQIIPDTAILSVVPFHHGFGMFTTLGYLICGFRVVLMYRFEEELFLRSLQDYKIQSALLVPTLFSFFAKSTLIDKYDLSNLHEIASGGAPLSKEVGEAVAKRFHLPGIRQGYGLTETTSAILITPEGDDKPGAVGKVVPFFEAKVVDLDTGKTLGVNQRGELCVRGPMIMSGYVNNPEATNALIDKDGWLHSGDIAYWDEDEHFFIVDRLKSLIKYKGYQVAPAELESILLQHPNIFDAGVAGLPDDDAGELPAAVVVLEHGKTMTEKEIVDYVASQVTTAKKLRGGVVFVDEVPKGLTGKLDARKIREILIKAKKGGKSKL
S16 viab conf: Cell viability qHTS assay in S16 Pmp22-F2sN cells - Confirmatory screen. shares compounds with PMP22 txn prim. Potency, µM (series often up to 57.5 µM), actives largely listed as cytotoxic. actives 7% (n = 690). S16 Schwann cells viability, CellTiter-Glo ATP luminescence, 24 h
PMP22 txn conf: Cell-based coincidence reporter assay to measure PMP22 gene transcription in S16 Pmp22-F2sN cells - Confirmatory screen. shares compounds with PMP22 txn prim. S16 Schwann cells Pmp22-F2sN, dual luciferase, 24 h. Potency, µM (highest dose often 57.5 µM), hits mostly inhibitors. actives 22% (n = 690); active means clear falling dose curves in both reporters; inconclusive means both reporters move, but less clearly or upward; inactive means either reporter flat; the % is the FLuc reporter signal
PMP22 HiBiT cnf: Cell-based HiBiT reporter assay to measure PMP22 protein expression in S16 Pmp22-HiBiT cells - Confirmatory screen; 95 tested, under 10 active; shares compounds with PMP22 txn prim; Potency, µM (doses to about 27.9 µM), usual class: inhibitors; AID 1508647, 2021; S16 Schwann cells Pmp22-HiBiT, luminescence, 48 h
Each line names hits and unclear results; the compound was inactive in the other large screens (follow-up assays come after a bar, where shown). Unless noted, the call rests on the fitted dose curve; in most records, active means well fitted curve in the direction sought with a large enough effect; inconclusive means small, poorly fitted or top-dose-only effect, or another doubt; inactive means no such curve, though single readings can be large; an effect the other way counts as inactive or inconclusive.

O=C(CCS(=O)(=O)c1nc(-c2ccc3c(c2)OCO3)cc(C(F)(F)F)n1)Nc1ccccc1F	SKOV3 invasion inconclusive, PMP22 txn prim inconclusive
CCc1cc(C(C)=NOCc2ccc(C3CCCCC3)c(C(F)(F)F)c2)ccc1CN1CC(C(=O)O)C1	none (no result: p53null 39C tox, PMP22 txn prim, p53null 32C tox, pS6 MEF inh, S16 F2sN tox)
COc1cccc(NC(=O)N(Cc2cn(C)c3ccccc23)C2CCCCC2)c1	p53null 39C tox inconclusive, PMP22 txn prim 10µM, S16 F2sN tox inconclusive | NLuc sat counter inconclusive | NLuc Km ctr inconclusive | FLuc ctr PMP22 inactive | S16 viab conf inactive | PMP22 txn conf inconclusive
Cc1ccc(S(=O)(=O)c2nnn3c2nc(N2CCCC2)c2sccc23)cc1	PMP22 txn prim inconclusive
CCN1CCN(c2nc3c(S(=O)(=O)c4ccc(C)cc4)nnn3c3ccsc23)CC1	PMP22 txn prim 17µM | NLuc sat counter inactive | NLuc Km ctr inactive | FLuc ctr PMP22 inactive | S16 viab conf inactive | PMP22 txn conf inactive
FC(F)(F)c1ccc(C=Cc2nc(COc3ccc(CCCCn4ccnn4)cc3)co2)cc1	none (no result: p53null 39C tox, PMP22 txn prim, p53null 32C tox, pS6 MEF inh, S16 F2sN tox)
Cn1c(=O)oc2cc(S(=O)(=O)N3CCCC(C(=O)N4CCN(c5ccc(Cl)cc5)CC4)C3)ccc21 (configuration not stated)	PMP22 txn prim 5.1µM, S16 F2sN tox inconclusive | NLuc sat counter inconclusive | NLuc Km ctr inactive | FLuc ctr PMP22 inactive | S16 viab conf inactive | PMP22 txn conf 15µM | PMP22 HiBiT cnf inconclusive
O=C(Cn1c(-c2cccs2)cc2ccccc21)NCCCN1CCN(c2ccc(F)cc2)CC1	PMP22 txn prim 10µM, pS6 MEF inh inconclusive | NLuc sat counter inactive | NLuc Km ctr inactive | FLuc ctr PMP22 inactive | S16 viab conf inconclusive | PMP22 txn conf inconclusive | PMP22 HiBiT cnf inconclusive
COc1ccc2nc(NC(=O)c3nc(S(=O)(=O)Cc4ccc(C)cc4)ncc3Cl)sc2c1	SKOV3 invasion inconclusive, p53null 39C tox inconclusive, PMP22 txn prim 7.27µM, pS6 MEF inh inconclusive, S16 F2sN tox 28.2µM | NLuc sat counter inactive | NLuc Km ctr inactive | FLuc ctr PMP22 inactive | S16 viab conf inactive | PMP22 txn conf inactive

Screens (PubChem BioAssay)
